Test [1] addresses Casein kinase I isoform gamma-2 (Homo sapiens) (UniProt P78368). The settings on record: at 1 µM.
Test [2] concerns the target Casein kinase I isoform gamma-3 (Homo sapiens) (UniProt Q9Y6M4). The settings on record: at 0.1 µM.
Test [3] has the same target. The following applies: at 1 µM.
In test [4] the target is Cyclin-dependent kinase 1 (Homo sapiens) (UniProt P06493). The following applies: at 0.1 µM.
Test [5] has the same target. The following applies: at 1 µM.
Test [6] addresses Cyclin-dependent kinase 2 (Homo sapiens) (UniProt P24941). The following applies: at 0.1 µM.
The target is the same in test [7]. The settings on record: at 1 µM.
Test [8] has the same target. The following applies: at 0.1 µM. The source holds these as a separate data set.
Test [9] has the same target. The settings on record: at 1 µM. The source holds these as a separate data set.
Test [10] has as its target CDK3/Cyclin E (Homo sapiens) (UniProt P24864+Q00526). The settings on record: at 0.1 µM.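 Further: reported percentages are mean inhibition values.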

Each structure is given as a SMILES string.

As usually defined, the inhibition is the drop in the measured response relative to a control, in per cent.

Sequence of Casein kinase I isoform gamma-3 (Homo sapiens) (Q9Y6M4 whole entry, looked up, canonical isoform): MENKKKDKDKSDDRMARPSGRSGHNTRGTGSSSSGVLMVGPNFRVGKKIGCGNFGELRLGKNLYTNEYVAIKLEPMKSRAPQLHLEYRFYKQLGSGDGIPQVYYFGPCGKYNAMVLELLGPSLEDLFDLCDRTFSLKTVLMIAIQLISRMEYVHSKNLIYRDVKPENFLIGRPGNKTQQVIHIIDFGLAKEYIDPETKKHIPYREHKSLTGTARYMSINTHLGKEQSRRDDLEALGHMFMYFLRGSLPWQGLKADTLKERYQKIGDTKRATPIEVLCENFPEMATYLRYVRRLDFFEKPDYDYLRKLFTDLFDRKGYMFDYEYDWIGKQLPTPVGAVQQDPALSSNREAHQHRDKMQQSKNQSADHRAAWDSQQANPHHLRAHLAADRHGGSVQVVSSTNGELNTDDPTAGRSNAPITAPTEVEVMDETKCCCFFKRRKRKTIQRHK
Sequence of Cyclin-dependent kinase 1 (Homo sapiens) (P06493 whole entry, looked up): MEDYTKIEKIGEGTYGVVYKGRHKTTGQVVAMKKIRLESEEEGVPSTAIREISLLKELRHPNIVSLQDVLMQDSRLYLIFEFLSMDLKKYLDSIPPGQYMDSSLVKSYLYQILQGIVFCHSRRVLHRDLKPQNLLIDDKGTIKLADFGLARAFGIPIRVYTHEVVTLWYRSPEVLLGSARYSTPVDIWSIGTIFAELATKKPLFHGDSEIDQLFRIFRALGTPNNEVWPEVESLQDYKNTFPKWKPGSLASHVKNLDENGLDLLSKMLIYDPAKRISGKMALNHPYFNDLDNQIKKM
Sequence of Casein kinase I isoform gamma-2 (Homo sapiens) (P78368 whole entry, looked up, canonical isoform): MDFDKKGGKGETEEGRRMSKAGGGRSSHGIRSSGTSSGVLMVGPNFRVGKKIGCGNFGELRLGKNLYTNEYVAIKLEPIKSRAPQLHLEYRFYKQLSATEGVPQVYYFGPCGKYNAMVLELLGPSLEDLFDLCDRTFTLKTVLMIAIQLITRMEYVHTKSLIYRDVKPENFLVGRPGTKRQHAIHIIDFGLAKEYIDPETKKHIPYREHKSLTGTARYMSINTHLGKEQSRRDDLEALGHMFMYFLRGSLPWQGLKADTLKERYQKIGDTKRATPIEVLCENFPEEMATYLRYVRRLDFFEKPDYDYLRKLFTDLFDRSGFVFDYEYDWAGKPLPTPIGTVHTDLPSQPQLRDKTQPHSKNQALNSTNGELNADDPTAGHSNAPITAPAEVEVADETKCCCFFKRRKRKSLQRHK
Sequence of CDK3/Cyclin E (Homo sapiens) (P24864 whole entry, looked up): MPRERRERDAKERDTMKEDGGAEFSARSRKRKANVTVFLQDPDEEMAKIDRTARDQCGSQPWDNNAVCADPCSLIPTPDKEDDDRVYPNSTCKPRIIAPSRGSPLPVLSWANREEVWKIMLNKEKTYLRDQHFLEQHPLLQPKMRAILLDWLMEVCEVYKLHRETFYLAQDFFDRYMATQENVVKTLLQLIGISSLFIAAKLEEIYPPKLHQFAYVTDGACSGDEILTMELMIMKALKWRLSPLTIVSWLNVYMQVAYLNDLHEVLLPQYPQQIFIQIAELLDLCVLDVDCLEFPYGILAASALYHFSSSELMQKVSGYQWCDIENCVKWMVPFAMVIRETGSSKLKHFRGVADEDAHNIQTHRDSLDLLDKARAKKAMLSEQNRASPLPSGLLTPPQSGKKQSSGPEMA
Sequence of CDK3/Cyclin E (Homo sapiens) (Q00526 whole entry, looked up): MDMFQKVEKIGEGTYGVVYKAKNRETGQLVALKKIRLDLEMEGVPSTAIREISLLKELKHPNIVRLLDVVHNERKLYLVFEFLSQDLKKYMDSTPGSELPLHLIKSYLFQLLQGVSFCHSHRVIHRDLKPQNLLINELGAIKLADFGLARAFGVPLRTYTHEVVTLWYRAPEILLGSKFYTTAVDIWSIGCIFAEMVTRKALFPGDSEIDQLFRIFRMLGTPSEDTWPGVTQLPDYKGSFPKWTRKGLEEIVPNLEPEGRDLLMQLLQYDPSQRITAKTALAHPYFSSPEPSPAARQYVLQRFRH

For the molecule `O=C(Nc1n[nH]c2cc(-c3cc(F)ccc3F)ccc12)C1CC1`, the inhibition in test [1] turned out to be 3.38%; in [2], 1.27%; in [3], 2.99%; in test [4] it was 1.12%; in test [5], 7.47%; in test [6], 2.01%. Besides, the inhibition in test [7] was found to be 17.3%; in test [8], 2.48%; in test [9] it was 11.6%; in test [10], 2.32%.
As to `CCc1ccc(Oc2nccc(-c3c(-c4ccc(F)cc4)ncn3C3CCNCC3)n2)cc1`, the inhibition in test [1] came to 11.5%; in test [2] it was 6.23%; in [3] it was 30%; in test [4], 2.36%; in test [5], 2.02%; in [6] it was 3.63%. Further, the inhibition in test [7] is 2.75%; in [8], 2.03%; in test [9], 2.75%; in test [10], -2.23%.
Turning to `C[C@@H](Oc1cc(-n2cnc3ccc(OC4CCN(C)CC4)cc32)sc1C(N)=O)c1ccccc1Cl`, the inhibition is -0.19% in test [1]; -1.77% in test [2]; -4.38% in test [3]; -1.71% in [4]; -2.15% in test [5]; -1.38% in test [6]. The inhibition is -0.94% in [7], -0.63% in [8], 2.09% in test [9] and -3.54% in [10].
Consider `Fc1ccc(-c2c(-c3ccncc3)nc3n2CCS3)cc1`, for which the inhibition in [1] was -0.73%; in test [2], -3.04%; in [3] it was -1.19%; in [4] it was -4.51%; in test [5], -4.05%; in test [6], -1.82%. Besides, the inhibition was -3.21% in [7], -1.42% in test [8], 0.06% in [9] and 2.29% in test [10].
On to `COc1cc2ncn(-c3cc(OCc4ccccc4C(F)(F)F)c(C(C)=O)s3)c2cc1OC`, for which the inhibition worked out at 3.62% in [1]; 2.1% in test [2]; 2.97% in test [3]; 0.91% in test [4]; 2.22% in [5]; 0.94% in test [6]. Also, the inhibition in [7] was 2.63%; in test [8], 2.2%; in test [9], 3.96%; in test [10], -1.43%.
In the case of `NC(=O)Cc1ccccc1Oc1nccc(-c2c(-c3ccc(F)cc3)ncn2C2CCNCC2)n1`, the inhibition in [1] was 10.5%; in [2] it was 3.98%; in [3], 8.65%; in test [4], -0.31%; in test [5], -0.43%; in [6], 1.15%. The inhibition in [7] worked out at 2%; in test [8], 1.82%; in test [9] it was 2.1%; in test [10] it was 2.95%.
Turning to `COc1cc2ncn(-c3cc(OCc4cccs4)c(C(N)=O)s3)c2cc1OC`, the inhibition in test [1] is -1.86%; in test [2] it was -0.97%; in [3] it was -0.06%; in test [4], -2.79%; in test [5] it was -0.17%; in [6], -2.8%. In addition, the inhibition in [7] is 6.63%; in [8] it was -0.55%; in test [9], 4.77%; in [10], 1.28%.
For `CCC(=O)Nc1ccc(C)c(-c2ccc(C(=O)NCC3CC3)cc2)c1`, the inhibition in [1] was determined as 3.16%; in test [2] it was 1.58%; in test [3], 1.61%; in [4], 2.88%; in test [5], 2.38%; in test [6], 3.84%. Also, the inhibition in test [7] is 3.06%; in test [8], 3.5%; in test [9], 4.47%; in test [10], -1.57%.
Turning to `NC(=O)c1ccc(Oc2nccc(-c3c(-c4ccc(F)cc4)ncn3C3CCNCC3)n2)cc1`, the inhibition is 7.07% in test [1]; 4.74% in [2]; 9.02% in test [3]; 3.25% in [4]; 1.41% in test [5]; 3.34% in test [6]. For the same molecule, the inhibition was 3.6% in test [7], 3.03% in test [8], 4.26% in [9] and -3.59% in test [10].
On to `CS(=O)(=O)CCNCc1cc(-c2cc3c(Nc4ccc(OCc5cccc(F)c5)c(Cl)c4)ncnc3s2)cs1`, for which the inhibition in test [1] turned out to be 4.61%; in test [2], 3.07%; in [3], 1.92%; in test [4] it was 2.55%; in [5] it was 0.45%; in test [6], 3.05%. The inhibition is 1.47% in test [7], 1.9% in test [8], 4.94% in test [9] and -3.37% in test [10].
In the case of `COc1ccc2ncn(-c3cc(O[C@H](C)c4ccccc4Cl)c(C(N)=O)s3)c2c1`, the inhibition in [1] was 0.41%; in [2] it was -0.98%; in test [3] it was -2.81%; in test [4], -3.45%; in test [5], -2.45%; in test [6], -2.63%. Further, the inhibition in test [7] is -1.27%; in test [8] it was -1.28%; in test [9] it was 1.93%; in [10], -2.44%.
For the molecule `COc1cc(Nc2ncc(-c3ccccc3)o2)cc(OC)c1OC`, the inhibition in test [1] is -0.69%; in test [2], -0.27%; in test [3], -0.18%; in test [4], 0.44%; in [5], 6.1%; in [6], 0.56%. Moreover, the inhibition in test [7] turned out to be 9.21%; in test [8], 0.79%; in test [9], 6.45%; in test [10], 0.2%.
As to `CN(C)CCOc1ccc(-c2cc(-c3ccc4c(c3)CCC4=NO)c(-c3ccncc3)o2)cc1`, the inhibition is -0.77% in test [1]; -0.76% in test [2]; -0.08% in [3]; 0.53% in test [4]; 1.85% in [5]; -0.07% in test [6]. Besides, the inhibition in test [7] is 0.53%; in test [8] it was -0.38%; in [9] it was 0.33%; in [10], -2.82%.
For `CCS(=O)(=O)c1ccc(OC)c(Nc2ncc(-c3ccccc3Cl)o2)c1`, the inhibition is 1.51% in [1]; -0.55% in test [2]; 0.35% in [3]; 0.87% in test [4]; 0.32% in test [5]; 0.49% in test [6]. Further, the inhibition in test [7] was 3.52%; in test [8] it was -0.35%; in test [9], 1.49%; in test [10] it was -7.09%.
Turning to `Fc1ccc(-c2ncn(C3CCNCC3)c2-c2ccnc(Oc3ccc(F)c(F)c3)n2)cc1`, the inhibition in [1] is 1.91%; in [2], -0.68%; in test [3] it was 1.74%; in test [4] it was -1.46%; in [5], 2.42%; in test [6], -1.17%. Further, the inhibition in [7] is -0.54%; in [8] it was 3.33%; in test [9], 6.4%; in [10], -1.06%.
`Fc1ccc(-c2ncn(C3CCNCC3)c2-c2ccnc(Oc3ccc4c(c3)OCO4)n2)cc1`: the inhibition in test [1] is 9.12%; in test [2] it was 4.73%; in [3], 17.9%; in test [4], 0.2%; in test [5], 1.39%; in [6] it was 1.83%. The inhibition in test [7] was 3.44%; in test [8] it was 3.24%; in test [9], 6.04%; in test [10], -0.22%.
As for `NC(=O)c1cc(-c2ccncc2)cc(-c2ccccc2)c1N`, the inhibition in test [1] is 4.95%; in test [2] it was 4.56%; in test [3] it was 4.47%; in test [4], -0.45%; in test [5] it was 1.56%; in [6], 2.79%. The inhibition turned out to be 5.38% in test [7], 4.07% in test [8], 3.97% in [9] and 4.6% in test [10].

The values are drawn from ChEMBL document CHEMBL1961873, “Compounds: GSK PKIS; Assays: Nanosyn kinase panel” (2012).
